Of roughly 8,800 targets only a part is listed; those with a hit were picked by preference. About 0.5% of all pairs of compound and target were hits.
Tests used:
Assay in all cases: log2 fold change, soluble protein after heating vs DMSO (PISA); higher = thermal stabilisation; K562 lysate, 10 uM; active = over 0.2 and 3.5 SD of the protein, either way, in both replicates (recomputed)
nilotinib = compound: Cc1cn(-c2cc(NC(=O)c3ccc(C)c(Nc4nccc(-c5cccnc5)n4)c3)cc(C(F)(F)F)c2)cn1 [nilotinib]
Procedure, shortened: (§1)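 Quantification was by TMTpro 16plex LC-MS/MS with equalised channel sums, applied to the supernatant after 21,000xg for 90 min. Samples were crude K562 extract at 1 mg/mL protein in PBS pH 7.4 with 1 mM MgCl2, treated with 10 μM compound for 30 min, heated for 3 min across 48°C-58°C, pooled and brought to 0.5% NP-40 at 4°C. Values are log-two fold changes in thermal stability relative to solvent controls, from duplicates.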

[1] = compound: Cc1nc(Nc2n[nH]c3c2CN(C(=O)N[C@H](CN(C)C)c2ccccc2)C3(C)C)c2sccc2n1
Procedure, shortened: as §1

dasatinib = compound: Cc1nc(Nc2ncc(C(=O)Nc3c(C)cccc3Cl)s2)cc(N2CCN(CCO)CC2)n1 [dasatinib]
Procedure, shortened: as §1

[2] = compound: Cc1ncc(-c2ccnc(Nc3ccc(S(C)(=O)=O)cc3)n2)n1C(C)C
Procedure, shortened: as §1

[3] = compound: Cn1cc(-c2ccc3c(c2)CCN3C(=O)Cc2cccc(C(F)(F)F)c2)c2c(N)ncnc21
Procedure, shortened: as §1

quisinostat = compound: Cn1cc(CNCC2CCN(c3ncc(C(=O)NO)cn3)CC2)c2ccccc21 [quisinostat]
Procedure, shortened: as §1

tipifarnib = compound: Cn1cncc1[C@@](N)(c1ccc(Cl)cc1)c1ccc2c(c1)c(-c1cccc(Cl)c1)cc(=O)n2C [tipifarnib]
Procedure, shortened: as §1

[4] = compound: NC(=O)Nc1cc(-c2cccc(F)c2)sc1C(=O)N[C@H]1CCCNC1
Procedure, shortened: as §1

[5] = compound: NC(=O)c1cnc(N[C@@H]2CCCC[C@@H]2N)nc1Nc1cccc(-n2nccn2)c1
Procedure, shortened: as §1

[6] = compound: NC1(c2ccc(-c3nc4ccn5c(=O)[nH]nc5c4cc3-c3ccccc3)cc2)CCC1
Procedure, shortened: as §1

[7] = compound: NCC(=O)Nc1ccc(-n2nc(C(F)(F)F)cc2-c2ccc3c(ccc4ccccc43)c2)cc1
Procedure, shortened: as §1

vorinostat = compound: O=C(CCCCCCC(=O)Nc1ccccc1)NO [vorinostat]
Procedure, shortened: as §1

silmitasertib = compound: O=C(O)c1ccc2c(c1)nc(Nc1cccc(Cl)c1)c1ccncc12 [silmitasertib]
Procedure, shortened: as §1

[8] = compound: O=C1NC(=O)C(c2cnc3ccccn23)=C1c1cn2c3c(cc(F)cc13)CN(C(=O)N1CCCCC1)CC2
Procedure, shortened: as §1

entospletinib = compound: c1cn2cc(-c3ccc4cn[nH]c4c3)nc(Nc3ccc(N4CCOCC4)cc3)c2n1 [entospletinib]
Procedure, shortened: as §1

Measured: log2 fold change

ACOX1 isoform 2 (UniProt Q15067)
inactive: nilotinib 0.104 | [1] 0.005 | dasatinib 0.065 | [2] -0.011 | [3] 0.019 | quisinostat 0 | tipifarnib -0.042 | [4] -0.018 | [5] -0.039 | [6] 0 | [7] 0.009 | vorinostat 0.09 | silmitasertib 0.009 | [8] 0.04 | entospletinib -0.012

ALDH2 (UniProt P05091)
Sequence of UniProt P05091 (P05091 whole entry, looked up): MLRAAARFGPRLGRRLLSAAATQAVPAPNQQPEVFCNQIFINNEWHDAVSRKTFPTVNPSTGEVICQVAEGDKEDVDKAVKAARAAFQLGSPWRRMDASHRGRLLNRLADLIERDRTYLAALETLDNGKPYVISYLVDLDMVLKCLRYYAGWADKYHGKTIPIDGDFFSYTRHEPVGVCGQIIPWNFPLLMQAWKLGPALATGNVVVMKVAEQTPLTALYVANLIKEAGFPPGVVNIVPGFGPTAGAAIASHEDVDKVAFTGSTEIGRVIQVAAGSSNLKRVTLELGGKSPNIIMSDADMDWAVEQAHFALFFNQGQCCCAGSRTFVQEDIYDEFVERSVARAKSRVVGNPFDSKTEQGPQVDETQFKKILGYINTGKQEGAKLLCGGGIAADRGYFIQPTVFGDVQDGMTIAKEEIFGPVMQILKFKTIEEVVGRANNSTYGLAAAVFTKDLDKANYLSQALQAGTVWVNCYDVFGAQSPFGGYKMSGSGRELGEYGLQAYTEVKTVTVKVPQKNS
inactive: nilotinib 0.028 | [1] -0.017 | dasatinib 0.014 | [2] -0.013 | [3] 0.001 | quisinostat 0.121 | tipifarnib 0.039 | [4] 0.001 | [5] 0.016 | [6] -0.003 | [7] -0.068 | silmitasertib 0.009 | [8] 0.019 | entospletinib -0.009
active: vorinostat 0.627

ACADM isoform 2 (UniProt P11310)
Sequence of UniProt P11310 (P11310 whole entry, looked up): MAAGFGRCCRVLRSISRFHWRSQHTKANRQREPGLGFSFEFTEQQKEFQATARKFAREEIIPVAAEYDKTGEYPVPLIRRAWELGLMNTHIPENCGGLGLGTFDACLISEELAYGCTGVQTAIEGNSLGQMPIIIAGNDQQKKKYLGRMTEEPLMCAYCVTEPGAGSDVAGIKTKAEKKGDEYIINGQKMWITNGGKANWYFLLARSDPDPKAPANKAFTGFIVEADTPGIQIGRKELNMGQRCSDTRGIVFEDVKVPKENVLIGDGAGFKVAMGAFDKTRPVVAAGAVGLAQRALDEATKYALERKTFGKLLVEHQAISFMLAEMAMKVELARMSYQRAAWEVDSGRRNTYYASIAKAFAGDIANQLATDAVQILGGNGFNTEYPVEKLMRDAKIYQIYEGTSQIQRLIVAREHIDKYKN
inactive: nilotinib -0.031 | [1] -0.008 | dasatinib -0.041 | [2] -0.009 | [3] 0.001 | quisinostat 0.009 | tipifarnib -0.021 | [4] -0.027 | [5] -0.033 | [6] -0.091 | [7] -0.015 | silmitasertib -0.015 | [8] 0.023 | entospletinib 0.016
active: vorinostat 0.344

ANXA13 isoform 2 (UniProt P27216)
inactive: nilotinib -0.001 | [1] 0.005 | dasatinib 0.007 | [2] -0.079 | [3] 0.104 | quisinostat -0.022 | tipifarnib 0.123 | [4] 0.023 | [5] 0.032 | [6] 0.078 | [7] -0.084 | vorinostat 0.004 | silmitasertib 0.024 | [8] 0.02

ARHGEF1 (UniProt M0QZR4)
active: vorinostat -0.392
inactive: nilotinib 0.009 | [1] -0.031 | dasatinib -0.058 | [2] -0.016 | [3] 0.022 | quisinostat -0.02 | tipifarnib 0.01 | [4] 0.015 | [5] 0.017 | [6] -0.015 | [7] 0.019 | silmitasertib 0.023 | [8] 0.004 | entospletinib 0.003

AFF4 (UniProt Q9UHB7)
inactive: nilotinib -0.039 | [1] -0.068 | dasatinib 0.005 | [2] 0.012 | [3] 0.023 | quisinostat 0.02 | tipifarnib 0.065 | [4] 0.032 | [5] -0.026 | [6] 0.022 | [7] -0.119 | vorinostat 0.078 | silmitasertib -0.04 | [8] -0.031 | entospletinib -0.088

ANAPC7 (UniProt Q9UJX3)
inactive: nilotinib -0.004 | [1] -0.006 | dasatinib -0.004 | [2] 0.008 | [3] 0.02 | quisinostat -0.054 | tipifarnib -0.019 | [4] 0.03 | [5] 0 | [6] -0.018 | [7] -0.035 | silmitasertib 0.023 | [8] 0.007 | entospletinib 0.046
active: vorinostat -0.218

ANKRD54 (UniProt Q6NXT1)
Sequence of UniProt Q6NXT1 (Q6NXT1 whole entry, looked up): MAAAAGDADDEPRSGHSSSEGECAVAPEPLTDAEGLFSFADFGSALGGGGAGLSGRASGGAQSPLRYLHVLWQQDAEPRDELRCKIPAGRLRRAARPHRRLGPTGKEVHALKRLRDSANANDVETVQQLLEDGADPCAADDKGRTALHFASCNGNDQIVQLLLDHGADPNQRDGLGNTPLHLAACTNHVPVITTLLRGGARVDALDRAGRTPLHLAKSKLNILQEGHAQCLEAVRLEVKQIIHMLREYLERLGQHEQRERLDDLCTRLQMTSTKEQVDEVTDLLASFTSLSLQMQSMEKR
inactive: nilotinib 0.053 | [1] -0.003 | dasatinib -0.013 | [2] 0.05 | [3] -0.018 | quisinostat -0.024 | tipifarnib 0.019 | [4] -0.013 | [5] 0 | [6] 0.04 | [7] 0.023 | silmitasertib 0.007 | [8] -0.076 | entospletinib -0.006
active: vorinostat -0.245

AKR1B1 (UniProt P15121)
active: vorinostat 0.24
inactive: nilotinib 0.031 | [1] -0.022 | dasatinib 0.086 | [2] 0.028 | [3] -0.136 | quisinostat 0.016 | tipifarnib -0.036 | [4] 0.03 | [5] -0.009 | [6] 0.038 | [7] -0.018 | silmitasertib -0.004 | [8] -0.026 | entospletinib -0.065

ARHGAP25 isoform 4 (UniProt P42331)
active: vorinostat -0.377
inactive: nilotinib -0.037 | [1] 0.039 | dasatinib -0.039 | [2] 0.022 | [3] 0.008 | quisinostat -0.115 | tipifarnib -0.016 | [4] 0.017 | [5] 0.028 | [6] -0.009 | [7] 0.027 | silmitasertib 0.011 | [8] -0.038 | entospletinib 0.009

ABL2 (UniProt P42684)
inactive: nilotinib -0.084 | [1] 0.157 | dasatinib 0.067 | [2] 0.091 | [3] 0.064 | quisinostat -0.16 | tipifarnib -0.116 | [4] 0.103 | [5] -0.028 | [6] -0.027 | [7] -0.093 | vorinostat -0.274 | silmitasertib 0.073 | [8] -0.055 | entospletinib -0.05

ABCF3 (UniProt Q9NUQ8)
active: vorinostat -0.439
inactive: nilotinib -0.025 | [1] 0.014 | dasatinib -0.053 | [2] 0.001 | [3] 0.044 | quisinostat -0.04 | tipifarnib -0.003 | [4] 0.012 | [5] 0.011 | [6] -0.062 | [7] 0.026 | silmitasertib 0.033 | [8] -0.004 | entospletinib -0.013

ALDH18A1 (UniProt P54886)
Sequence of UniProt P54886 (P54886 whole entry, looked up): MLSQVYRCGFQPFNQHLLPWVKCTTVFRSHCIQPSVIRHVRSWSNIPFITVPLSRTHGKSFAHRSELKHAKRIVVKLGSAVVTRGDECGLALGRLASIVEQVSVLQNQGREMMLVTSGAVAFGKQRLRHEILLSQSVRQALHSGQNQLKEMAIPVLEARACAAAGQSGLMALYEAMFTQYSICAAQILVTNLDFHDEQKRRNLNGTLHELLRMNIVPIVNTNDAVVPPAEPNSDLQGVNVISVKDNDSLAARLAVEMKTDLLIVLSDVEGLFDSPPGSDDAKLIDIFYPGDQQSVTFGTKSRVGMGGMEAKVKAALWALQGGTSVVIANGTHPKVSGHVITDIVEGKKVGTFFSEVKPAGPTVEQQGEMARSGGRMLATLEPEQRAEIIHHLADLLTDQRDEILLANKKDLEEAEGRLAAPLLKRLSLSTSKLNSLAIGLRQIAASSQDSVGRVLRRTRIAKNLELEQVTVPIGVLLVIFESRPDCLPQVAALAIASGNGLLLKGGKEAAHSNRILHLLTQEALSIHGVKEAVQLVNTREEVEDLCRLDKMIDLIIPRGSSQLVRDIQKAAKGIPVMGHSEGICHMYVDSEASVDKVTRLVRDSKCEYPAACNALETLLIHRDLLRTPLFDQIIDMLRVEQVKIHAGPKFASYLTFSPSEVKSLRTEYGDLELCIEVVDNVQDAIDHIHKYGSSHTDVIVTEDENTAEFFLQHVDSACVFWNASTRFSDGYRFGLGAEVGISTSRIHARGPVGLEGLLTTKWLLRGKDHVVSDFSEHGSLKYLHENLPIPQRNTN
inactive: nilotinib 0 | [1] -0.023 | dasatinib -0.027 | [2] -0.004 | [3] 0.007 | quisinostat -0.06 | tipifarnib -0.001 | [4] 0.025 | [5] 0.023 | [6] -0.019 | [7] 0.023 | silmitasertib 0.023 | [8] -0.015 | entospletinib 0.022
active: vorinostat -0.401

ACACB (UniProt O00763)
Sequence of UniProt O00763 (O00763 whole entry, looked up): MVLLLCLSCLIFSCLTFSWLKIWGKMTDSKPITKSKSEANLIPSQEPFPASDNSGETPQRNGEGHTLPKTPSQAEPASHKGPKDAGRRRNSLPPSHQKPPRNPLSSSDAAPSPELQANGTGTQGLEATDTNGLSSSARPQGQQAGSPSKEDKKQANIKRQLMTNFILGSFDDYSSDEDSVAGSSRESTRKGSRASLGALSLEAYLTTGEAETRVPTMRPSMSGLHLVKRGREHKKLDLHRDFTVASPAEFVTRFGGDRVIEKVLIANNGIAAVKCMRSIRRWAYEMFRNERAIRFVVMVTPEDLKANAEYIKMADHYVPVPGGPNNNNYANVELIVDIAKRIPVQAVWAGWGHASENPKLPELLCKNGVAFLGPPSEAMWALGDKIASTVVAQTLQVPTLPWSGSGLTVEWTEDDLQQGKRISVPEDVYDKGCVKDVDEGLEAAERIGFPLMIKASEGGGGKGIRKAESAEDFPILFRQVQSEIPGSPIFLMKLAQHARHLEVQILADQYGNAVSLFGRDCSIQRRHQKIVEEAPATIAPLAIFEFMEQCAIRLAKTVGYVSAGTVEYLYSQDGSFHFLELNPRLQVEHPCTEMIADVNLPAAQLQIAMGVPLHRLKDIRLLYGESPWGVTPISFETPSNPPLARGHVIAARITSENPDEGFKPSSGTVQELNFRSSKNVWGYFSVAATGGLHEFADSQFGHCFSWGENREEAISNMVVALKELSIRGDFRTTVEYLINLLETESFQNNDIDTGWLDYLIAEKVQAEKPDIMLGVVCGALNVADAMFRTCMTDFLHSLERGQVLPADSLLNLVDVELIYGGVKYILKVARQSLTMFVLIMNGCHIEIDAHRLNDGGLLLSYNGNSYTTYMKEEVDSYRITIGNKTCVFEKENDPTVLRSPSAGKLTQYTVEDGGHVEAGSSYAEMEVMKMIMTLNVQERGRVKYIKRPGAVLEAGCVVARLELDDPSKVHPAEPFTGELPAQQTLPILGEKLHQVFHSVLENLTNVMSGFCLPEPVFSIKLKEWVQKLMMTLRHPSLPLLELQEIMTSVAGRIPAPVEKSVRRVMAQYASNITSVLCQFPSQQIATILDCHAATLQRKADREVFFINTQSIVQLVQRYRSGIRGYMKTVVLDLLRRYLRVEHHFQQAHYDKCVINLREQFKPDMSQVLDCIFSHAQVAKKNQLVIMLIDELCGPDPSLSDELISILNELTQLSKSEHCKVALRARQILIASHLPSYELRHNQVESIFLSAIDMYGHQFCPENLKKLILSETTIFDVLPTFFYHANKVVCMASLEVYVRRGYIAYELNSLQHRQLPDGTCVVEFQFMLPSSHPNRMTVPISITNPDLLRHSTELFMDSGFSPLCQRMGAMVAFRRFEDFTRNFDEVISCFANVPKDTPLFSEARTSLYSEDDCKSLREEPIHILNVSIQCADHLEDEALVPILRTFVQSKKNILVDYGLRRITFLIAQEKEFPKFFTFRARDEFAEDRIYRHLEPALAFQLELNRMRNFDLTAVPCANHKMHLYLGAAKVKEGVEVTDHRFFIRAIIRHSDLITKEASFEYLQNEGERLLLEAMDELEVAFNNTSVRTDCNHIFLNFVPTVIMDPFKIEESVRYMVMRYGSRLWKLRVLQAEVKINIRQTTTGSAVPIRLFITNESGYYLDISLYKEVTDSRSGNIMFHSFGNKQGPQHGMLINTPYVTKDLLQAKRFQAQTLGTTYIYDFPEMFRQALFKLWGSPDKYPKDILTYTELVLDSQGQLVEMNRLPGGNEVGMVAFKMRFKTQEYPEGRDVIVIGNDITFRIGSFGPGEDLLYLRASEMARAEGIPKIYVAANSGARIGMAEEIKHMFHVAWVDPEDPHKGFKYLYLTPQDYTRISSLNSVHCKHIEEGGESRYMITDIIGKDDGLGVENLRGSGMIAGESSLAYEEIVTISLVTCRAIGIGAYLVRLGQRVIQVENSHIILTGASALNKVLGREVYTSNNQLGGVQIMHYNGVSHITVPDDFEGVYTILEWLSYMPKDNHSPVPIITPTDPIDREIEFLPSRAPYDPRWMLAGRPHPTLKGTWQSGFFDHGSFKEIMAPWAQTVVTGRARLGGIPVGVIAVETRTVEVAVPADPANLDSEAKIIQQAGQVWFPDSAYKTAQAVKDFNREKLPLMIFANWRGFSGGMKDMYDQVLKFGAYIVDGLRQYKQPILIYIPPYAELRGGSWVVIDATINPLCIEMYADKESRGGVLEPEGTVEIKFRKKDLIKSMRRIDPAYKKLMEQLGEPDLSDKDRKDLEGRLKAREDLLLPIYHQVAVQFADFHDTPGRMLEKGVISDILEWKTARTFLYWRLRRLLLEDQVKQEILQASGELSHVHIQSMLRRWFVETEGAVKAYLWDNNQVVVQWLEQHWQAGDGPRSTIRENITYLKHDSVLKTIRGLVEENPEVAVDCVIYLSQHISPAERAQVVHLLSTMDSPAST
inactive: nilotinib -0.001 | [1] -0.042 | dasatinib -0.021 | [2] -0.052 | [3] 0.05 | quisinostat -0.061 | tipifarnib 0.048 | [4] 0.062 | [5] -0.001 | [6] -0.018 | [7] -0.026 | silmitasertib 0.03 | [8] -0.009 | entospletinib 0.088
active: vorinostat -0.438

ANXA1 (UniProt P04083)
Sequence of UniProt P04083 (P04083 whole entry, looked up): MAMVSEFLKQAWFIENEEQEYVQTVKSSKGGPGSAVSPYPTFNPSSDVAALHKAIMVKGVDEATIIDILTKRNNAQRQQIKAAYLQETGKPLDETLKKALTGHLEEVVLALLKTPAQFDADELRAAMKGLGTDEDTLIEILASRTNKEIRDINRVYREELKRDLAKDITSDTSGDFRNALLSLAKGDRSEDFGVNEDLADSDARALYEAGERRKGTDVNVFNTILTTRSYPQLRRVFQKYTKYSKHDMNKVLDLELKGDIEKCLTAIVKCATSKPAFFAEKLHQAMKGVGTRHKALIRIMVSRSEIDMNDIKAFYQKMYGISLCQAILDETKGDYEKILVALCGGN
inactive: nilotinib -0.01 | [1] -0.009 | dasatinib -0.009 | [2] -0.006 | [3] -0.006 | quisinostat 0.034 | tipifarnib 0.026 | [4] -0.015 | [5] 0.003 | [6] 0.009 | [7] -0.013 | silmitasertib -0.007 | [8] -0.031 | entospletinib 0.011
active: vorinostat -0.255

ARMC6 (UniProt Q6NXE6)
active: vorinostat -0.422
inactive: nilotinib -0.001 | [1] -0.006 | dasatinib -0.055 | [2] -0.017 | [3] 0.013 | quisinostat -0.057 | tipifarnib 0 | [4] 0.094 | [5] 0.017 | [6] -0.031 | [7] -0.011 | silmitasertib 0.02 | [8] -0.006 | entospletinib 0.011

ACSL4 (UniProt O60488)
active: vorinostat -0.321
inactive: nilotinib -0.011 | [1] 0.008 | dasatinib 0.004 | [2] 0.018 | [3] 0.02 | quisinostat -0.018 | tipifarnib -0.051 | [4] 0.029 | [5] -0.032 | [6] -0.074 | [7] 0.137 | silmitasertib 0.066 | [8] -0.002 | entospletinib 0.014

ALG8 (UniProt Q9BVK2)
inactive: nilotinib -0.007 | [1] -0.008 | dasatinib -0.051 | [2] -0.077 | [3] 0.02 | quisinostat 0.019 | tipifarnib -0.165 | [4] 0.043 | [5] -0.025 | [6] -0.006 | [7] -0.022 | vorinostat -0.05 | silmitasertib 0.063 | [8] -0.008 | entospletinib -0.007

ABCD3 (UniProt P28288)
inactive: nilotinib 0.019 | [1] 0.093 | dasatinib -0.063 | [2] -0.184 | [3] 0.031 | quisinostat 0.074 | tipifarnib -0.025 | [4] 0.016 | [5] -0.054 | [6] 0.087 | [7] -0.019 | vorinostat -0.164 | silmitasertib 0.113 | [8] -0.08 | entospletinib 0.034

ACAT1 (UniProt P24752)
inactive: nilotinib 0.028 | [1] -0.021 | dasatinib 0.015 | [2] 0.019 | [3] -0.029 | quisinostat -0.006 | tipifarnib 0.044 | [4] -0.001 | [5] -0.005 | [6] 0.021 | [7] 0.011 | silmitasertib -0.037 | [8] -0.014 | entospletinib 0.018
active: vorinostat -1.05

ANKRD27 (UniProt Q96NW4)
inactive: nilotinib 0.016 | [1] 0.049 | dasatinib -0.01 | [2] 0.061 | [3] -0.023 | quisinostat -0.177 | tipifarnib -0.067 | [4] 0.05 | [5] 0.025 | [6] -0.033 | [7] -0.066 | silmitasertib -0.025 | [8] 0.022 | entospletinib 0.01
active: vorinostat -0.451
